Consider 14 molecules from PubChem BioAssay (NCI).

Compounds without any hit were thinned out: in the full panel of roughly 83,000, 20% have a hit.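 Single-concentration screen, 48 h exposure, 96-well plates. Endpoint: percent growth. Below 10 = active.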 Active and inactive are the calls of the source.

The test system of the assay is MDA-MB-468 breast. Put plainly: NCI-60 one-dose screen, 48 h (100 = growth as untreated, 0 = no growth, -100 = all killed). To be noted: 10 µM unless noted.
For `C=C1C(=O)O[C@H]2[C@H]1CC/C(COC(=O)NCc1ccc(OC)cc1)=C\CC[C@@]1(C)O[C@@H]21`, the growth was 27.7% (inactive).
Regarding `CCOc1nc(-c2ccccc2)cc2c(O)c(C(=O)N/N=C/c3ccccc3)[nH]c(=O)c12`, the growth is 105% (inactive).
In the case of `O=C1c2ccccc2-c2ccccc2C1(Cl)Cl`, the growth is -86.6% (active).
`O=NN(CCCl)C(=O)NCc1ccc(-c2ccc(CNC(=O)N(CCCl)N=O)cc2)cc1`: the growth was 101% (inactive).
As to `O=C(O)C1CN(c2cccc(Cl)c2)N(c2cccc(Cl)c2)C1=O` (centres undefined), the growth was 78.7% (inactive).
On to `O=C(CSc1nnc(-c2ccc3nc(-c4ccc(Cl)cc4)[nH]c3c2)o1)Nc1ccc(C(=O)/C=C/c2ccc(Cl)cc2)cc1`, for which the growth was 100% (inactive).
As to `COc1cccc(-c2nn(-c3ccccc3)cc2-c2ccnc(NCCNS(=O)(=O)c3cccc(F)c3)c2)c1`, the growth is 15.8% (inactive).
Take `N/C(=N\N=C\c1cc2ccccc2[nH]1)N/N=C/c1cc2ccccc2[nH]1`: the growth was 107% (inactive).
As to `NC(C(=O)O)c1ccc([N+](=O)[O-])cc1` (centres undefined), the growth was 111% (inactive).
The same measure for `O=c1cn[nH]c2ccc(Br)cc12`: 109% (inactive); for `Nc1ccc(S(=O)(=O)Nc2ncccn2)cc1`: 109% (inactive); for `Cc1ccccc1/C=C/C(=O)c1cccc(OCCCOc2cccc(C(=O)/C=C/c3ccccc3C)c2)c1`: 108% [3 µM] (inactive).
The value for `Cc1ccc(NC(=O)c2ccc(CN3CCN(C)CC3)c(C(F)(F)F)c2)cc1Oc1ccc(-c2[nH]nc3ncnc(N)c23)cc1` was 117% (inactive); that for `O=C(Cc1ccccc1)Cc1ccccc1` was 99.5% (inactive).
